For assay [1], the target named is Thyrotropin-releasing hormone receptor (Homo sapiens) (UniProt P34981). As to the kind of experiment: qHTS assay to identify small molecule agonists of the thyrotropin-releasing hormone receptor (TRHR) signaling pathway (AID 1346891; calls by dose curve;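 also: HEK293 cells expressing TRHR with calcium dye readout; series mostly up to about 58 µM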). The procedure, abridged:
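Overnight-plated (18 h, 37 °C, 5% CO2) TRHR-Hek293 cells; 2 h calcium dye at 37 °C; compound in DMSO; 3-min kinetic fluorescence read.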
(In general: qHTS replaces the single test concentration by a dilution series.)

Assay [2] in a line: Human pregnane X receptor (PXR) small molecule agonists, qHTS cell viability counter screen (AID 1346977). Also: nearly all actives have a fitted effect of over 50% in size. Also: potency is read from the fitted curve at half-maximal effect. The procedure, abridged: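 After a 5hr pre-incubation, PXR-Luc HepG2 cells received compounds plus positive control in DMSO and were kept 24hr at 37C. Cell viability was quantified by fluorescence from CellTiter-Fluor added for the final hour.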
Assay [3] can be described thus: Caspase-3/7 induction in HepG2 cells by small molecules, qHTS assay (AID 1346978). Also: nearly all actives have a fitted effect of over 15% in size. Summed up:
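Wild-type HepG2 cells, 2,000/well, settled 5 hr at 37 C and 5% CO2, then compound-treated for 17 hr; caspase-3/7 activity read by luminescent Caspase-Glo 3/7 after 30 min at room temperature.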

Assay [4] is described as follows: Caspase-3/7 induction in CHO-K1 cells by small molecules, qHTS cell viability counter screen (AID 1346979). Also: nearly all actives have a fitted effect of over 35% in size. Also: potency is read from the fitted curve at half-maximal effect. Summed up:
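Multiplexed with Caspase-Glo 3/7 in CHO-K1 cells, this counter screen added CellTiter-Fluor after 16hr of compound exposure and recorded fluorescence 1hr later.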

Assay [5] in a line: Caspase-3/7 induction in CHO-K1 cells by small molecules, qHTS assay (AID 1346980). Also: nearly all actives have a fitted effect of over 15% in size. The procedure, abridged:
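Wild-type CHO-K1 cells exposed to compounds for 17hr at 37 C, 5% CO2. Caspase-3/7 activity then measured by Caspase-Glo 3/7 luminescence after 30min at room temperature.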

Assay [6] can be described thus: Caspase-3/7 induction in HepG2 cells by small molecules, qHTS cell viability counter screen (AID 1346981). Also: nearly all actives have a fitted effect of over 30% in size. Also: potency is read from the fitted curve at half-maximal effect. The procedure, abridged:
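Treatment of HepG2 cells with DMSO-delivered compounds ran 16 hr at 37 C following a 5-hr pre-incubation of 2,000 cells/well. CellTiter-Fluor fluorescence, read after 1 hr, served as the viability measure in a qHTS format.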

The target in assay [7] is Nuclear receptor subfamily 1 group I member 2 (Homo sapiens) (UniProt O75469). As to the kind of experiment: Human pregnane X receptor (PXR) small molecule agonists, qHTS assay (AID 1346982). Also: nearly all actives have a fitted effect of over 35% in size. Also: potency is read from the fitted curve at half-maximal effect. Summed up: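 Stable HepG2 line reporting PXR-mediated CYP3A4 expression via luciferase. Treatment: 24 hr with compounds in DMSO at 37 C. Detection: ONE-Glo luminescence.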
Assay [8] addresses Nuclear receptor subfamily 1 group I member 2 (Rattus norvegicus) (UniProt Q9R1A7). As to the kind of experiment: Rat pregnane X receptor (rPXR) activation by small molecules, qHTS assay (AID 1346983). Also: potency is read from the fitted curve at half-maximal effect; nearly all actives have a fitted effect of over 20% in size. As to conditions: rPXR luciferase reporter cells, One-Glo luminescence, 24 h; max activation: stronger effect = higher value. The procedure, abridged:
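Cell-based rPXR activation assay: rPXR cells, 2,000 per well, rested 5hr at 37 C, then exposed to compounds in DMSO for 24 hr at 37 C. Luciferase activity read by One-Glo luminescence after 30 min at room temperature.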

The target in assay [9] is Nuclear receptor subfamily 1 group I member 2 (Homo sapiens) (UniProt O75469). As to the kind of experiment: CYP3A4 induction through human pregnane X receptor (PXR) by small molecules, qHTS assay (AID 1346984). Also: nearly all actives have a fitted effect of over 40% in size. Summed up:
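After 24 h at 37C with compound, DPX-2 cells (HepG2, co-transfected PXR response element and CYP3A4 promoter-luciferase) got 3uM final P450-Glo Luciferin-IPA for 3 h; One-Glo luminescence followed.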

Assay [10] has the same target. Nature of the assay: Human pregnane X receptor (PXR) activation by small molecules, qHTS assay (AID 1346985). Also: nearly all actives have a fitted effect of over 40% in size. The procedure, abridged: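 DPX-2 cells (HepG2 co-transfected with a PXR response element and a CYP3A4-promoter luciferase construct) were seeded at 2,000 per well, rested 5 hr at 37C, then exposed to DMSO-dissolved compounds for 24 hr. Activation was read as luciferase luminescence.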

For assay [11], the target named is Acetylcholinesterase (Homo sapiens) (UniProt P22303). Nature of the assay: Acetylcholinesterase (AChE) small molecule antagonists: colormetric cell-based qHTS assay (AID 1347395; calls by dose curve; also: nearly all actives have a fitted effect of over 30% in size; also: potency is read from the fitted curve at half-maximal effect). Summed up:
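In this cell-based qHTS, attached SH-SY5Y cells were treated with test chemicals for 30 min, after which acetylthiocholine hydrolysis was followed by DTNB colour development over 90 min at 37 C.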

Assay [12] has the same target. As to the kind of experiment: Acetylcholinesterase (AChE) small molecule antagonists: enzyme-based qHTS assay (AID 1347397; calls by dose curve; also: nearly all actives have a fitted effect of over 55% in size; also: potency is read from the fitted curve at half-maximal effect). Particulars: Potency: AChE enzyme activity inhibition. Summed up:
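Colorimetric DTNB read-out of thiocholine released from acetylthiocholine by recombinant human AChE (50 mU/mL as dispensed). Compounds were preincubated 30 min at RT before substrate/DTNB addition, with a 10 min RT reaction.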

Assay [13] shares this target. As to the kind of experiment: Acetylcholinesterase (AChE) small molecule antagonists: fluorescence cell-based qHTS assay (AID 1347398; calls by dose curve; also: nearly all actives have a fitted effect of over 50% in size; also: potency is read from the fitted curve at half-maximal effect). Particulars: Potency: AChE activity. Summed up:
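SH-SY5Y, 2,000 cells/well, attached overnight; cmpd 30 min 37 C; acetylthiocholine/Thiolite Green cocktail 40 min RT; fluorescence Ex/Em 490/520 nm.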

In assay [14] the target is Cytochrome P450 2D6 (Homo sapiens) (UniProt P10635). As to the kind of experiment: Cytochrome P450 Family 2 Subfamily D Member 6 (CYP2D6) small molecule antagonists: luciferase reporter qHTS assay (AID 1671196). Also: nearly all actives have a fitted effect of over 50% in size. Also: potency is read from the fitted curve at half-maximal effect. The procedure, abridged:
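Chemicals tested for interference with CYP2D6 activity; proluciferin substrate, NADPH regeneration, 1 h at room temperature, luminescent detection.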
For orientation: In a reporter assay the amount or activity of a reporter protein is the signal.

In assay [15] the target is Cytochrome P450 2C19 (Homo sapiens) (UniProt P33261). Nature of the assay: Cytochrome P450 Family 2 Subfamily C Member 19 (CYP2C19) small molecule antagonists: luciferase reporter qHTS assay (AID 1671197). Also: nearly all actives have a fitted effect of over 65% in size. Also: potency is read from the fitted curve at half-maximal effect. The procedure, abridged:
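First, compounds are pinned into enzyme-substrate mix and held 10 min at room temperature. Second, NADPH regeneration solution is added and plates incubate 1 h at 37C. Third, detection reagent is added and luminescence read after 20 min.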

The target of assay [16] is Cytochrome P450 2C9 (Homo sapiens) (UniProt P11712). Nature of the assay: Cytochrome P450 Family 2 Subfamily C Member 9 (CYP2C9) small molecule antagonists: luciferase reporter qHTS assay (AID 1671198). Also: nearly all actives have a fitted effect of over 50% in size. Also: potency is read from the fitted curve at half-maximal effect. Summed up: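 P450-Glo proluciferin substrate with CYP2C9 enzyme; 10 min RT preincubation, then NADPH regeneration 1 h at 37C; luciferin detection reagent 20 min RT, luminescence in relative luminescence units.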

In assay [17] the target is Cytochrome P450 3A4 (Homo sapiens) (UniProt P08684). Nature of the assay: Cytochrome P450 Family 3 Subfamily A Member 4 (CYP3A4) small molecule antagonists: luciferase reporter qHTS assay (AID 1671201). Also: nearly all actives have a fitted effect of over 50% in size. Also: potency is read from the fitted curve at half-maximal effect. The procedure, abridged:
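Room-temperature assay throughout: 10 min compound–enzyme/substrate preincubation, 1 h reaction after NADPH regeneration solution, 20 min detection. Luciferin formed from proluciferin substrate is quantified by luminescence.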

The target of assay [18] is Acetylcholinesterase (Homo sapiens) (UniProt P22303). Nature of the assay: Acetylcholinesterase (AChE) small molecule antagonists: enzyme-based qHTS assay with human liver microsomes (AID 1347399; calls by dose curve; also: nearly all actives have a fitted effect of over 60% in size; also: potency is read from the fitted curve at half-maximal effect). Particulars: Potency: qHTS inhibition. Summed up: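 Recombinant human AChE (50 mU/mL in the enzyme mix) and human liver microsomes (0.25 mg/mL final) were preincubated with compound and NADPH (0.25 mg/mL final) for 30 min at 37 C. Acetylthiocholine/DTNB was then added; thiocholine was read colorimetrically after 10 min at room temperature.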

Assay [19] addresses Cytochrome P450 1A2 (Homo sapiens) (UniProt P05177). Nature of the assay: Cytochrome P450 Family 1 Subfamily A Member 2 (CYP1A2) small molecule antagonists: luciferase reporter qHTS assay (AID 1671199). The procedure, abridged:
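Read-out is luminescence from luciferin detection reagent (20 min) proportional to CYP1A2 activity; compounds in DMSO preincubated 10 min with enzyme and proluciferin substrate, then NADPH regeneration solution, 1 h, room temperature.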

Assay [20] addresses Voltage-gated inwardly rectifying potassium channel KCNH2 (Homo sapiens) (UniProt Q12809). As to the kind of experiment: Human Ether-a-go-go-Related Gene (hERG) channel small molecule antagonists: fluorescence cell-based qHTS assay (AID 1671200). The procedure, abridged:
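Cell line hERG-U2OS; dye FluxOR II, 1 h RT dark; Tl+ stimulus; ex 480/em 540 nm, read each second for 2 min.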

Each structure is given as a SMILES string. Where “and” joins values, the source holds several entries; their conditions need not be identical. Equal values may be shown once. Results filed as inconclusive are left out. A structure can be active in one record and inactive in another. Calls of active or inactive are those of the source. Unless noted, calls follow the shape of the dose curve; as a rule, active = well fitted curve in the direction sought with a large enough effect in the repeat runs; inconclusive = weak or mixed curves; inactive = no such curve, though single readings can be large; an effect the other way counts as inactive or inconclusive.

Drawing on PubChem BioAssay (Tox21), this text covers Potency for eight compounds.

Cytochrome P450 2D6 (Homo sapiens), sequence (P10635 whole entry, looked up): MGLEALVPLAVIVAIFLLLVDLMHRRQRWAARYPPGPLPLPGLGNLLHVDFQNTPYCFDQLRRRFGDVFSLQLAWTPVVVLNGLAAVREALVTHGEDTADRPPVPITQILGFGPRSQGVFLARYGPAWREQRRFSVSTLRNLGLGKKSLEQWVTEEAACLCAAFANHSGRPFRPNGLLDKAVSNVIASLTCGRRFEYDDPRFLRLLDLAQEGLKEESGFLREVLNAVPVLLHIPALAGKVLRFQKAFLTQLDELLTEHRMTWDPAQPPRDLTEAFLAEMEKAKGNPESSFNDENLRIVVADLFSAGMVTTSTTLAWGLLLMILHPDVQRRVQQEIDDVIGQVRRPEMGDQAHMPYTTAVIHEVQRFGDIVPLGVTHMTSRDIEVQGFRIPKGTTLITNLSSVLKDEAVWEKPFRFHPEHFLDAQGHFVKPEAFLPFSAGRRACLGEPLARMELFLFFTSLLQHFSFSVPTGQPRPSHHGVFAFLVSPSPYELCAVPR
Cytochrome P450 1A2 (Homo sapiens), sequence (P05177 whole entry, looked up): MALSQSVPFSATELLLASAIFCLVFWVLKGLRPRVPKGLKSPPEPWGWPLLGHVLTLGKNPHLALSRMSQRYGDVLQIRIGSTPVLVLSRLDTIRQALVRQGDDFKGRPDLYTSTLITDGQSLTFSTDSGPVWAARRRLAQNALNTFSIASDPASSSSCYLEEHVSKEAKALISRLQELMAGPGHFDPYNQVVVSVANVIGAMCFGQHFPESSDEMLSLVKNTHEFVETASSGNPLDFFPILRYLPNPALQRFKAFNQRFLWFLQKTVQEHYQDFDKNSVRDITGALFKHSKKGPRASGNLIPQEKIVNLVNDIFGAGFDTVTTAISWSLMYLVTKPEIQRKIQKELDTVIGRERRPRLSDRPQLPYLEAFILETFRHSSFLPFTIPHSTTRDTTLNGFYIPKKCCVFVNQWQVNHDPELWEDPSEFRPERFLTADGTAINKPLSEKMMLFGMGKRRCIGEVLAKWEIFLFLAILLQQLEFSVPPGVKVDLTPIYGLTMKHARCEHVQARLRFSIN
Thyrotropin-releasing hormone receptor (Homo sapiens), sequence (P34981 whole entry, looked up): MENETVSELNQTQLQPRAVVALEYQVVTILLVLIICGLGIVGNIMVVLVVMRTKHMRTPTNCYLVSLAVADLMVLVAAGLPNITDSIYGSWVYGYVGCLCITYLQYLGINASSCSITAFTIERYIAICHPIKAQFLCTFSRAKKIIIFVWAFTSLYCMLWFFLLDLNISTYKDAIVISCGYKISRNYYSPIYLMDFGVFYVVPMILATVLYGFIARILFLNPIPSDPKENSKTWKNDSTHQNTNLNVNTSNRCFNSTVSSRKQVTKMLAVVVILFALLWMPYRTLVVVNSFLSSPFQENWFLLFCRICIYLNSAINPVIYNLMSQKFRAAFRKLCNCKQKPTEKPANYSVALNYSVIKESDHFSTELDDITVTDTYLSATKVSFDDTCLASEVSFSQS
Acetylcholinesterase (Homo sapiens), sequence (P22303 whole entry, looked up): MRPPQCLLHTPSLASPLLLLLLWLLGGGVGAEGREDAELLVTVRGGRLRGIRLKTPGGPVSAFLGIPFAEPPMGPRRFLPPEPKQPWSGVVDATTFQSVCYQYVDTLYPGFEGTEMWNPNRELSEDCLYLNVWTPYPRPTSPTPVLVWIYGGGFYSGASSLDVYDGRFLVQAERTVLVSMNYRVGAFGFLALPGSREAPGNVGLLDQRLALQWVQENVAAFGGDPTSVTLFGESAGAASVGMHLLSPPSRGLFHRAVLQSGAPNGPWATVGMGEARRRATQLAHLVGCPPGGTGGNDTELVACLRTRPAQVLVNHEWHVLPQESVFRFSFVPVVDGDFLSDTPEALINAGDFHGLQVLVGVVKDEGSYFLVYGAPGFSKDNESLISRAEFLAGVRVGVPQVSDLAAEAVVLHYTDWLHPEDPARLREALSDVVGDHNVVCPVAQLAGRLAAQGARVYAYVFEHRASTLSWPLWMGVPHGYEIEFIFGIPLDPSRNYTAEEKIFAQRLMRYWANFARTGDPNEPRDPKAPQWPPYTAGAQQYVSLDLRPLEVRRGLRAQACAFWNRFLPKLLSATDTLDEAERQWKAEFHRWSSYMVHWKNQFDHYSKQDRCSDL
Cytochrome P450 2C9 (Homo sapiens), sequence (P11712 whole entry, looked up): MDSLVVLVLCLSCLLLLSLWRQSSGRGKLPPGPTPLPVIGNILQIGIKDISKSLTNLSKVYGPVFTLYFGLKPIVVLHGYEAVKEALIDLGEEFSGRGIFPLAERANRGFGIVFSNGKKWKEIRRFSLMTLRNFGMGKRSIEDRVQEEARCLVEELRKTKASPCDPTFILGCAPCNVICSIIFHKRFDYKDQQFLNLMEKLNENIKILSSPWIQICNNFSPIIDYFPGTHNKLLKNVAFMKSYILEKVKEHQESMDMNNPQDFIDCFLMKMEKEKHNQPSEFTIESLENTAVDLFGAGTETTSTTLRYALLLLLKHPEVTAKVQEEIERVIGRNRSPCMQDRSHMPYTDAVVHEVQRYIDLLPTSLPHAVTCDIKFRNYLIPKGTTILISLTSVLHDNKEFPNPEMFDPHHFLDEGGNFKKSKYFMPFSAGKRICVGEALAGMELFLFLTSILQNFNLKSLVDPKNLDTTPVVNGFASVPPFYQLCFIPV
Voltage-gated inwardly rectifying potassium channel KCNH2 (Homo sapiens), sequence (Q12809 whole entry, looked up): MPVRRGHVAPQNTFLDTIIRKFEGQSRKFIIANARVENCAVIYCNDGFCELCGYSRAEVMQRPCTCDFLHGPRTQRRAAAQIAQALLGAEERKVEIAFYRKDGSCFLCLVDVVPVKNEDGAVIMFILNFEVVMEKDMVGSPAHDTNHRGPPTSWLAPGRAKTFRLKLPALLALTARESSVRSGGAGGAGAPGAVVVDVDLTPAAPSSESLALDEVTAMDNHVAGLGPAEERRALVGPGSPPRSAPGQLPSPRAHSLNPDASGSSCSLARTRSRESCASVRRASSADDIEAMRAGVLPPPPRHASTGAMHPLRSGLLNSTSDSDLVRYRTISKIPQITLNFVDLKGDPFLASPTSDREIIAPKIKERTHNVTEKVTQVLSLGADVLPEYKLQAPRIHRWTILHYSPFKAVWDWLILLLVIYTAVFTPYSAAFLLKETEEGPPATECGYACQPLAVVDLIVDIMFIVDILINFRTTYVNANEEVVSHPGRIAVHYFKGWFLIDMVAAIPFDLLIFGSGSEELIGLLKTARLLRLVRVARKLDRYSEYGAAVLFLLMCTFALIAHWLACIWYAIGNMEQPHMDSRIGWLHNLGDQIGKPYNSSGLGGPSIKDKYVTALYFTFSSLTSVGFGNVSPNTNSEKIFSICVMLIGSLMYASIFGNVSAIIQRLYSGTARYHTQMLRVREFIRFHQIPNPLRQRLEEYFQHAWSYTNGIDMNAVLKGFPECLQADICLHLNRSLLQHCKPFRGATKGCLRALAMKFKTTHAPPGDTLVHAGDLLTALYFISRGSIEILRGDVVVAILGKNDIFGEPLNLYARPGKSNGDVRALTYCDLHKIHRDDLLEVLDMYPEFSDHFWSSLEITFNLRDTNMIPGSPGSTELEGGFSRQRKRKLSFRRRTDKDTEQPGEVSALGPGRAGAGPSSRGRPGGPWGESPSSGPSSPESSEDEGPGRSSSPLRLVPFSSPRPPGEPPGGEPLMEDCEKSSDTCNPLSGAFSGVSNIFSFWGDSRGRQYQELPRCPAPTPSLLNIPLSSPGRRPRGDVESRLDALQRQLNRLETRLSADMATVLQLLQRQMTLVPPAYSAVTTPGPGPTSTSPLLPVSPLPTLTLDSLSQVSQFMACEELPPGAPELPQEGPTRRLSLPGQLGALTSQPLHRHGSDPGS
Cytochrome P450 3A4 (Homo sapiens), sequence (P08684 whole entry, looked up): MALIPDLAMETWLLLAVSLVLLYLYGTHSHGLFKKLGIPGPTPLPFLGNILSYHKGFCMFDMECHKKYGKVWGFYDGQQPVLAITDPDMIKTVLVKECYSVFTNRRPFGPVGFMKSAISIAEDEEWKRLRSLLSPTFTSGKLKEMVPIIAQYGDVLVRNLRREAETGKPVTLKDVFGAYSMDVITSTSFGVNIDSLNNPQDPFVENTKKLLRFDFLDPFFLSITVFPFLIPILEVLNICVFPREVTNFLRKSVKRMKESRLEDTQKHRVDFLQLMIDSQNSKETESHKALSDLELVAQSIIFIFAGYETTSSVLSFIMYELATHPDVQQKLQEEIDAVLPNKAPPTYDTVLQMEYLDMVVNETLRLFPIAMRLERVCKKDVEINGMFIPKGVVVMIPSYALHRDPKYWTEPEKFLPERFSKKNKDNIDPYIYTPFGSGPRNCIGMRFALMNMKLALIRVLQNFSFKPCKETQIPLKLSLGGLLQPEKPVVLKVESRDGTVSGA
Nuclear receptor subfamily 1 group I member 2 (Homo sapiens), sequence (O75469 whole entry, looked up): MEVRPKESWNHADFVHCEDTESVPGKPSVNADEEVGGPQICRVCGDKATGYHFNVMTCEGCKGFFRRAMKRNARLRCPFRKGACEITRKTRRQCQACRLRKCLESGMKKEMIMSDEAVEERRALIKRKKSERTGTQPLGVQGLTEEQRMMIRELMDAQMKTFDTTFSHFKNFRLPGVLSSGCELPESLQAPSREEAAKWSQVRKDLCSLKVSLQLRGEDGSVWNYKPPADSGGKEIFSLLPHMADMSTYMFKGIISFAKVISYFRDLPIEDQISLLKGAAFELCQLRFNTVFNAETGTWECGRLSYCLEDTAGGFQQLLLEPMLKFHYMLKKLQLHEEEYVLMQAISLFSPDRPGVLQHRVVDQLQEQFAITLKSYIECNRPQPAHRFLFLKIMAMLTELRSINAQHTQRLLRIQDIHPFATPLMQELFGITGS

For `CC(=O)[C@H]1CC[C@H]2[C@@H]3CC[C@H]4C[C@](C)(O)CC[C@]4(C)[C@H]3CC[C@]12C`, the Potency result in assay [1], in [2], in assay [3], in assay [4], in [5] and in [6] was “inactive” each time. Further, the Potency result in assay [7], in assay [9], in [10], in assay [11], in assay [12] and in assay [13] was “inactive” in each case. The Potency result in [14], in [15], in assay [16] and in [17] was “inactive” in each case. Also, the Potency in assay [8] was 3.98 µM (active).
With `CCOP(=S)(OCC)Oc1nc(Cl)c(Cl)cc1Cl`, the Potency entry in assay [1], in assay [2], in assay [3], in assay [4], in [5] and in assay [6] was “inactive” each time. The Potency entry in [20] is “inactive”. In addition, the Potency in [7] is 17.3 µM (active) and inactive; in assay [11] it was 35.7 µM (active) and 35.6 µM (active); in [12] it was 79.9 µM (active); in assay [13], 35.7 µM (active) and 35.6 µM (active); in assay [18], 56.6 nM (active) and 894 nM (active); in assay [15], 2.25 µM (active) and 5.03 µM (active). The Potency in [16] is 7.99 µM (active) and 10 µM (active); in assay [19], 2.53 µM (active) and 3.56 µM (active); in assay [17] it was 1.13 µM (active) and 2 µM (active).
In the case of `CC(Cl)Cl`, the Potency entry in assay [1], in assay [2], in assay [3], in assay [4], in [5] and in assay [6] was “inactive” throughout. Also, the Potency result in assay [7], in assay [11], in assay [12], in assay [13], in [18] and in [14] was “inactive” throughout. The Potency result in [15], in assay [16], in [20] and in assay [17] was “inactive” in each case.
As for `COC(C)(C)CCC[C@H](C)C/C=C/C(C)=C/C(=O)OC(C)C`, the Potency result in [1], in [2], in [3], in [4], in assay [5] and in assay [6] was “inactive” each time. Moreover, the Potency result in assay [11], in assay [12], in assay [13], in [18] and in [20] was “inactive” throughout. The Potency in [7] was 24.3 µM (active); in assay [15], 17.8 µM (active); in [16] it was 22.4 µM (active); in assay [19] it was 35.6 µM (active); in assay [17], 20 µM (active).
As for `CCOC(=O)CBr`, the Potency entry in [1], in [2], in assay [3], in [4], in [5] and in assay [6] was “inactive” each time. Besides, the Potency entry in [7], in assay [11], in assay [12], in [13], in assay [18] and in assay [17] was “inactive” each time. The Potency in assay [14] was 40.1 µM (active); in assay [15], 40.1 µM (active); in [19] it was 63.6 µM (active).
`CCCN(CC1CC1)c1c([N+](=O)[O-])cc(C(F)(F)F)cc1[N+](=O)[O-]`: the Potency entry in [1], in [2], in [3], in [4], in [5] and in assay [6] was “inactive” in each case. Moreover, the Potency entry in [11], in [12], in assay [13], in [18], in assay [14] and in [20] was “inactive” in each case. In addition, the Potency in assay [7] was 19.3 µM (active); in assay [15], 20 µM (active); in assay [16] it was 31.7 µM (active).
In the case of `CCO[C@H]1O[C@@H]2OC3(C)CC[C@H]4[C@H](C)CC[C@@H]([C@H]1C)[C@@]24OO3`, the Potency entry in assay [1], in assay [2], in [3], in assay [5], in assay [6] and in assay [7] was “inactive” in each case. For the same compound, the Potency entry in assay [11], in assay [12], in assay [13], in [14] and in [20] was “inactive” in each case. Moreover, the Potency in assay [4] is 0.266 µM (active); in [15], 21.9 µM (active); in [16] it was 11 µM (active).
Regarding `CCCCc1c(C)nc(NCC)nc1OS(=O)(=O)N(C)C`, the Potency result in assay [1], in assay [3], in [5], in assay [11] and in assay [12] was “inactive” throughout. Besides, the Potency in assay [2] is 61.1 µM (active); in assay [4], 61.1 µM (active); in assay [6], 61.1 µM (active); in assay [7], 9.69 µM (active); in assay [15], 79.6 µM (active); in assay [16], 31.7 µM (active). Moreover, the Potency in assay [19] and in assay [17] was 12.6 µM (active) each time.
